RGS4 inh: human RGS4 inhibition | Transcreener GDP fluorescence polarization, RGS4-accelerated GTP hydrolysis | AID 504845 | Potency, µM (series often up to 114 µM), inactives show top-dose activity change, negative = inhibition, usual class: inhibitors | 390,000 compounds, 0.039% hits | P49798; note: nearly all actives have a fitted effect of over 75% in size
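MLSMR compounds (23 nl, pin-transferred) preincubated 10 min at room temperature with a 500nM (2x) first reagent, then RGS4 at 900nM (2x) plus Transcreener GDP mix added; fluorescence polarization (620/688 nm) read before and after 90 min at 30 °C.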
TDP1 inh: inhibitors of human tyrosyl-DNA phosphodiesterase TDP1; recombinant TDP1, AlphaScreen DNA substrate cleavage; Potency, µM (series often up to 130 µM), without a hit: at the top dose activity change, negative = inhibition, usual class: inhibitors; 350,000 compounds, 0.28% hits; AID 485290; note: nearly all actives have a fitted effect of over 40% in size
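E. coli-derived human Tdp1, 1 nM final. Cpd preinc 15 min RT; substrate 15 nM final, 5 min RT; AS bead mix 10 ug/ml final, 10 min RT. Signal loss = tyrosine-FITC cleavage. No-enzyme wells = max signal.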
APE1 inh-1: inhibitors of human APE1 endonuclease; 350,000 compounds, 0.35% hits; P27695; recombinant APE1, TAMRA/BHQ-2 abasic DNA cleavage fluorescence; Potency, µM (highest dose often 65.8 µM), for the others: at the highest dose activity change, negative = inhibition, hits mostly inhibitors;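 note: plate controls were vehicle for no effect and reference inhibitor for full effect; nearly all actives have a fitted effect of over 55% in size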
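Activity was derived from the fluorescence gain between first and third kinetic reads (60 s intervals, ex 525/em 598 nm) after 50 nM THF-abasic TAMRA/BHQ-2 duplex was added to 0.75 nM APE1 preincubated 15 min with compound.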
GCN5L2 inh: GCN5L2 (KAT2A) acetyltransferase inhibition; Q92830; GCN5L2 HAT assay, ThioGlo1 CoA-SH fluorescence; Potency, µM (series often up to 58.9 µM), for inactives: top-dose activity change, negative = inhibition, hits mostly inhibitors; 390,000 compounds, 0.21% hits
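Titration-based screen in which CoA formation is detected via maleimide probe ThioGlo1 (50uM) turning fluorescent on thiol reaction; substrates H3(1-25) 75uM and acetyl-CoA 70uM, GCN5L2 20nM, 20 min incubation at room temperature.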
BLM helicase inh: Bloom syndrome helicase (human) inhibition. recombinant BLM DNA unwinding, fluorescence dequenching. Potency, µM (doses to about 56.1 µM), for inactives: at the top dose activity change, negative = inhibition, actives largely listed as inhibitors. 350,000 compounds, 0.2% hits. AID 2528;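 note: plate controls were vehicle for no effect and no enzyme for full effect; nearly all actives have a fitted effect of over 35% in size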
RECQ1 inh-1: RECQ1 (human) helicase inhibition; P46063; RECQ1 DNA unwinding, red fluorescence kinetic read; Potency, µM (series often up to 57.3 µM), for the others: top-dose activity, negative = inhibition, most hits filed as inhibitors; 240,000 compounds, 0.54% hits;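 note: plate controls were vehicle for no effect and no enzyme for full effect; nearly all actives have a fitted effect of over 30% in size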
Target sequence (P46063 whole entry, looked up): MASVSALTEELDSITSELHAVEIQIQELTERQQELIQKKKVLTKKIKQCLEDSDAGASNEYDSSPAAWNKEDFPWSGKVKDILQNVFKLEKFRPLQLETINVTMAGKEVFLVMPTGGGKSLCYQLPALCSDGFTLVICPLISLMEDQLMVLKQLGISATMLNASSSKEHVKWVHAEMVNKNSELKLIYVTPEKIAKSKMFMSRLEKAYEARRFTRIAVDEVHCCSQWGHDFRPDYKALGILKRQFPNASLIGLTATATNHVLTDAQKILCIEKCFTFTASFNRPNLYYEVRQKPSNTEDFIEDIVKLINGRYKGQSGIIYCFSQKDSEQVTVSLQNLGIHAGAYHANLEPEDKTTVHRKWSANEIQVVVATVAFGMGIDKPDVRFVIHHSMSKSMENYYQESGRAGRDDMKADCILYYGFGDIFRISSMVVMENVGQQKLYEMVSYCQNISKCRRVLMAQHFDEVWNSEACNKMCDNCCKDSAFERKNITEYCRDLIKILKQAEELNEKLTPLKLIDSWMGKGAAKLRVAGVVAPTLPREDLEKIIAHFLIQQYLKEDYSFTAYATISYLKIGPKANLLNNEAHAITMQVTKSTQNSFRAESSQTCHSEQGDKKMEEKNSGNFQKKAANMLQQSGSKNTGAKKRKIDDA
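RECQ1T1 50 nM; forked duplex (20 bp + 30-nt ss tails) 200 nM, ATP 2 mM final; pH 8.0, 2 mM MgCl2, 2.5 ug/ml poly(dI-dC); 15 min compound preincubation; discontinuous kinetic read over 2 h at RT.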
APE1 dye cs: counter-screen for APE1 inhibitors: DNA dye displacement; shares compounds with APE1 inh-1; DNA fluorescent dye displacement counterscreen, fluorescence; Potency, µM (series often up to 28.5 µM), for the others: at the highest dose activity change, negative = inhibition, hits mostly inhibitors; 480 compounds, 7% hits;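 note: loss of thiazole orange fluorescence as the dye is displaced from duplex DNA; 0% = ThO with dsDNA and no compound and -100% = ThO without dsDNA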
Endo IV inh: counter-screen for APE1 inhibitors: inhibitors of E. coli endonuclease IV; Potency, µM (doses to about 27.1 µM), inactives show at the top dose activity change, negative = inhibition, usual class: inhibitors; 560 compounds, 4% hits; shares compounds with APE1 inh-1; E. coli Endo IV, fluorogenic AP-site DNA cleavage;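 note: plate controls were uninhibited enzyme wells for no effect and no enzyme buffer wells for full effect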
APE1 inh-2: APE1 (human) endonuclease inhibition, confirmation; shares compounds with APE1 inh-1; purified APE1, fluorogenic abasic-site DNA cleavage; Potency, µM (doses to about 57.1 µM), without a hit: at the highest dose activity change, negative = inhibition, hits mostly inhibitors; 750 compounds, 44% hits; AID 2572; note: nearly all actives have a fitted effect of over 30% in size
APE1 FP: compounds that displace a DNA probe from human APE1; 480 compounds, 7% hits; APE1 binding to TAMRA-labelled double-stranded DNA, fluorescence polarization displacement; Potency, µM (doses to about 28.5 µM), without a hit: top-dose activity, negative = inhibition, usual class: inhibitors; AID 2573; shares compounds with APE1 inh-1
RECQ1 inh conf: confirmation of human RECQ1 helicase inhibitors | shares compounds with RECQ1 inh-1 | RECQ1 helicase DNA unwinding, fluorescence | Potency, µM (titrated, usually from 229 µM), for the others: top-dose activity change, negative = inhibition, actives largely listed as inhibitors | 610 compounds, 28% hits | AID 2708; note: nearly all actives have a fitted effect of over 45% in size
RECQ1 ADP FP: displaces ADP in a fluorescence polarization counter-screen for RECQ1 hits; shares compounds with RECQ1 inh-1; 530 compounds, 27% hits; ADP fluorescence polarization displacement counterscreen; Potency, µM (titrated, usually from 228 µM), without a hit: at the top dose activity change, negative = inhibition, most hits filed as inhibitors; note: nearly all actives have a fitted effect of over 45% in size
RECQ1 inh-2: confirmation of human RECQ1 helicase inhibitors | shares compounds with RECQ1 inh-1 | recombinant RECQ1 DNA unwinding, red fluorescence | Potency, µM (series often up to 119 µM), for inactives: at the top dose activity, negative = inhibition, usual class: inhibitors | 1,100 compounds, 15% hits | AID 504841; note: nearly all actives have a fitted effect of over 50% in size
Numbers without * were called inactive; [ ] = another dose, or the depositor's remark. Hits are enriched below; roughly 0.87% of the tested compounds scored in any of these assays. Calls come from the whole dose curve; as a rule, active = well fitted curve in the direction sought with a large enough effect; inconclusive = small, poorly fitted or top-dose-only effect, or another doubt; inactive = no such curve, though single readings can be large; an effect the other way counts as inactive or inconclusive. Unless noted, % is set by controls: 0 for no effect and ±100 for the full control effect; potency is the fitted concentration of half-maximal effect.

Screening CCn1c(SCC(=O)c2ccc(O)c(O)c2)nnc1-c1ccccc1OC returned RGS4 inh -13.6%, TDP1 inh 2.1%, APE1 inh-1 inconclusive, GCN5L2 inh -2.8%, BLM helicase inh -5.0%, RECQ1 inh-1 14.1µM*, APE1 dye cs 3.9%, Endo IV inh 90.2%, APE1 inh-2 inconclusive, APE1 FP 2.2% and RECQ1 inh-2 2µM*.
Screening N#Cc1c(-c2ccc3ccccc3c2)no[n+]1[O-] returned APE1 inh-1 -7.8%.
`Cc1ccc(NC(=O)CN2C(=O)N/C(=C/c3cccn3-c3ccc(C(=O)O)cc3)C2=O)cc1` gave RGS4 inh -21.7%, TDP1 inh 0.891µM*, APE1 inh-1 1.12µM*, GCN5L2 inh inconclusive, BLM helicase inh inconclusive, RECQ1 inh-1 7.94µM*, APE1 inh-2 1.26µM* and RECQ1 inh conf 20µM*.
C=CCn1c(SCC(=O)c2ccc(O)c(O)c2)nnc1-c1cccnc1 was read as RGS4 inh -13.9%[11.4 µM], TDP1 inh -8.2%, APE1 inh-1 1.58µM*, GCN5L2 inh inconclusive, BLM helicase inh inconclusive, RECQ1 inh-1 8.91µM*, APE1 dye cs -5.2%, Endo IV inh 136.0%, APE1 inh-2 2.51µM*, APE1 FP -22.9% and RECQ1 inh-2 3.55µM*.
`C=Cc1c(C)/c2[n-]/c1=C\c1[n-]c(c(CC)c1C)/C=c1\[n-]c3c(c1C)C(=O)C(C(=O)[O-])C=3c1[n-]c(c(C)c1CCC(=O)[O-])\C=2.[Cu].[Na+].[Na+]` (stereo not drawn) gave TDP1 inh inconclusive, GCN5L2 inh 2.51µM*, BLM helicase inh 11.2µM*, RECQ1 inh-1 1.12µM*, Endo IV inh 15.8µM*, APE1 inh-2 2.82µM*, RECQ1 inh conf 2.82µM* and RECQ1 ADP FP 44.7µM*.
Screening O=C(NN1C(=O)C2CC=C(Cl)CC2C1=O)c1ccncc1 (stereo not drawn) returned RGS4 inh -14.4%, TDP1 inh 35.5µM*, APE1 inh-1 inconclusive, GCN5L2 inh 1.5%, BLM helicase inh -14.2%, RECQ1 inh-1 12.6µM*, APE1 inh-2 -18.0%, RECQ1 inh conf 31.6µM*, RECQ1 ADP FP inconclusive and RECQ1 inh-2 12.6µM*.
COc1cc(/C=N/N2C(=O)CSC2=S)ccc1O was read as RGS4 inh -23.0%, TDP1 inh -9.8%, APE1 inh-1 4.3%, GCN5L2 inh -7.9%, BLM helicase inh -1.0%, RECQ1 inh-1 inconclusive and RECQ1 inh-2 inconclusive.
CC(=O)NC1=NN(C(C)=O)C(C)(c2ccccc2)S1 (stereo not drawn) was read as RGS4 inh 19.7%, APE1 inh-1 2.82µM*, GCN5L2 inh -3.1%, BLM helicase inh inconclusive, RECQ1 inh-1 39.8µM*, APE1 dye cs 5.2%, Endo IV inh -4.2%, APE1 inh-2 1.41µM*, APE1 FP -5.9% and RECQ1 inh-2 -2.1%.
For O=C(CCCN1C(=O)/C(=C/c2ccco2)SC1=S)Nc1cccc(C(=O)O)c1 the results were RGS4 inh -51.8%, APE1 inh-1 7.94µM*, GCN5L2 inh -11.1%, BLM helicase inh inconclusive, RECQ1 inh-1 8.91µM*, APE1 dye cs 0.5%, Endo IV inh 106.5%, APE1 inh-2 inconclusive, APE1 FP -8.8%, RECQ1 inh conf 70.8µM* and RECQ1 ADP FP 0.2%[91.9 µM].
Screening COc1ccc(-n2c(SCC(=O)Nc3nccs3)nnc2-c2ccoc2C)cc1 returned RGS4 inh 2.8%, TDP1 inh 5.6%, APE1 inh-1 -1.7%, GCN5L2 inh 0.4%, BLM helicase inh -6.1%, RECQ1 inh-1 -14.5%, RECQ1 inh conf 6.6% and RECQ1 ADP FP -12.0%.
O=C(CNC(=O)c1ccc(Br)o1)NCc1cccc(Cl)c1 was read as RGS4 inh 2.3%, TDP1 inh 5.3%, APE1 inh-1 -4.4%, GCN5L2 inh -25.7% and BLM helicase inh -4.0%.
CCn1c(SCC(=O)O)nc2sc3c(c2c1=O)CCC3 was read as RGS4 inh 1.2%, APE1 inh-1 22.4µM*, GCN5L2 inh -24.3%, BLM helicase inh -8.5%, RECQ1 inh-1 inconclusive, APE1 dye cs -4.7%, Endo IV inh 12.3%, APE1 inh-2 inconclusive, APE1 FP -8.3% and RECQ1 inh-2 inconclusive.
Screening COc1ccc(-n2c(SCC(=O)Nc3nc(C)cs3)nnc2-c2ccoc2C)cc1 returned RGS4 inh -9.8%, TDP1 inh 3.3%, APE1 inh-1 -1.1%, GCN5L2 inh -4.7%, BLM helicase inh 2.0%, RECQ1 inh-1 -18.1%, RECQ1 inh conf -6.3% and RECQ1 ADP FP 9.1%.
